From PubChem BioAssay AID1159580 (chemical genetic matrix, 2015)
The campaign covered roughly 5,500 compounds. About 2,000 (36%) were called active. Roughly 18% stayed inconclusive and do not appear here. No stated cut-off is given here; in the data, active means normalized growth mostly below about 0.91 (no sharp cut-off); inconclusive means no clear call, values can overlap the other calls; inactive means mostly above about 0.92. This is one part of the list.

Experiment: chemical genetic growth profiling, strain panel (AID 1159580);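 further: tested at 20 µM; growth read once vehicle control cultures reached saturation at 30 °C; 1 = growth at the plate median or of vehicle wells; lower values mean less growth of the strain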
Details: growth OD

Measured: normalized growth

CNC(=O)CSP(=S)(OC)OC
inactive: S. cerevisiae deletion strains, locus YJR075W, strain HOC1, hits give low values 1.02 | S. cerevisiae deletion strains, locus YKL009W, strain mrt4, hits give low values 1 | S. cerevisiae deletion strains, locus YKL068W, hits give low values 1.01 | S. cerevisiae deletion strains, locus YKL085W, strain MDH1 (second series), hits give low values 1.01 | S. cerevisiae deletion strains, locus YKL085W, strain MDH1, hits give low values 1.01 | S. cerevisiae deletion strains, locus YKL160W, strain elf1, hits give low values 1.01 | S. cerevisiae deletion strains, locus YKL190W, strain CNB1, hits give low values 0.979 | S. cerevisiae deletion strains, locus YKR001C, strain vps1, hits give low values 1.02 | S. cerevisiae deletion strains, locus YKR026C, strain gcn3, hits give low values 1.01 | S. cerevisiae deletion strains, locus YKR091W, strain srl3, hits give low values 1.02 | S. cerevisiae deletion strains, locus YLL001W, strain dnm1, hits give low values 1.01 | S. cerevisiae deletion strains, locus YLL026W, hits give low values 1.02 | S. cerevisiae deletion strains, locus YLL041C, strain sdh2, hits give low values 1.03 | S. cerevisiae deletion strains, locus YLR027C, strain aat2, hits give low values 1.01 | S. cerevisiae deletion strains, locus YLR039C, strain RIC1, hits give low values 0.993 | S. cerevisiae deletion strains, locus YLR058C, strain SHM2, hits give low values 1.01 | S. cerevisiae deletion strains, locus YLR102C, strain apc9, hits give low values 1.02 | S. cerevisiae deletion strains, locus YLR113W, strain HOG1, hits give low values 0.997 | S. cerevisiae deletion strains, locus YLR221C, strain rsa3, hits give low values 1.03 | S. cerevisiae deletion strains, locus YLR258W, strain gsy2, hits give low values 1.03 | S. cerevisiae deletion strains, locus YLR262C, strain YPT6 (second series), hits give low values 1.05 | S. cerevisiae deletion strains, locus YLR262C, strain YPT6, hits give low values 0.999 | S. cerevisiae deletion strains, locus YLR268W, strain sec22, hits give low values 1.01 | S. cerevisiae deletion strains, locus YLR320W, strain mms22, hits give low values 1.02 | S. cerevisiae deletion strains, locus YLR330W, strain CHS5, hits give low values 1.01 | S. cerevisiae deletion strains, locus YLR342W, strain FKS1 (second series), hits give low values 1.04 | S. cerevisiae deletion strains, locus YLR342W, strain FKS1, hits give low values 1.02 | S. cerevisiae deletion strains, locus YLR357W, strain rsc2, hits give low values 0.986 | S. cerevisiae deletion strains, locus YLR370C, strain arc18, hits give low values 1.03 | S. cerevisiae deletion strains, locus YLR371W, strain rom2, hits give low values 1.02 | S. cerevisiae deletion strains, locus YLR384C, strain iki3, hits give low values 1.04 | S. cerevisiae deletion strains, locus YLR418C, strain cdc73, hits give low values 1.01 | S. cerevisiae deletion strains, locus YML016C, strain PPZ1, hits give low values 1 | S. cerevisiae deletion strains, locus YML032C, strain rad52, hits give low values 1.03 | S. cerevisiae deletion strains, locus YML120C, strain ndi1, hits give low values 1.02 | S. cerevisiae deletion strains, locus YML124C, strain tub3, hits give low values 1.02 | S. cerevisiae deletion strains, locus YMR058W, strain fet3, hits give low values 1.01 | S. cerevisiae deletion strains, locus YMR078C, strain ctf18, hits give low values 1.02 | S. cerevisiae deletion strains, locus YMR125W, strain sto1, hits give low values 1.02 | S. cerevisiae deletion strains, locus YMR129W, hits give low values 1.01 | S. cerevisiae deletion strains, locus YMR205C, strain PFK2, hits give low values 1.01 | S. cerevisiae deletion strains, locus YMR223W, strain ubp8, hits give low values 1.02 | S. cerevisiae deletion strains, locus YMR231W, strain pep5, hits give low values 1.01 | S. cerevisiae deletion strains, locus YMR263W, strain SAP30, hits give low values 1.02 | S. cerevisiae deletion strains, locus YMR307W, strain GAS1, hits give low values 1.03 | S. cerevisiae deletion strains, locus YNL067W, strain RPL9B, hits give low values 1.01 | S. cerevisiae deletion strains, locus YNL071W, strain lat1, hits give low values 1 | S. cerevisiae deletion strains, locus YNL128W, strain TEP1, hits give low values 1.01 | S. cerevisiae deletion strains, locus YNL153C, strain GIM3, hits give low values 1.01 | S. cerevisiae deletion strains, locus YNL183C, strain NPR1, hits give low values 0.982 | S. cerevisiae deletion strains, locus YNL209W, strain ssb2, hits give low values 0.999 | S. cerevisiae deletion strains, locus YNL233W, strain BNI4, hits give low values 0.991 | S. cerevisiae deletion strains, locus YNL248C, strain rpa49, hits give low values 1.02 | S. cerevisiae deletion strains, locus YNL250W, strain rad50, hits give low values 1.02 | S. cerevisiae deletion strains, locus YNL271C, strain bni1, hits give low values 1.02 | S. cerevisiae deletion strains, locus YNL298W, strain CLA4, hits give low values 1.02 | S. cerevisiae deletion strains, locus YNL307C, strain MCK1, hits give low values 1.04 | S. cerevisiae deletion strains, locus YNL322C, strain KRE1 (second series), hits give low values 1 | S. cerevisiae deletion strains, locus YNL322C, strain KRE1, hits give low values 1.01 | S. cerevisiae deletion strains, locus YNR049C, strain mso1, hits give low values 1.02 | S. cerevisiae deletion strains, locus YNR052C, strain pop2, hits give low values 1.02 | S. cerevisiae deletion strains, locus YOL006C, strain TOP1, hits give low values 1.05 | S. cerevisiae deletion strains, locus YOL012C, strain htz1 1.12 | S. cerevisiae deletion strains, locus YOL147C, strain pex11, hits give low values 1.01 | S. cerevisiae deletion strains, locus YOR001W, strain rrp6, hits give low values 1.02 | S. cerevisiae deletion strains, locus YOR061W, strain CKA2, hits give low values 1.01 | S. cerevisiae deletion strains, locus YOR069W, strain VPS5, hits give low values 1 | S. cerevisiae deletion strains, locus YOR070C, strain gyp1, hits give low values 1.02 | S. cerevisiae deletion strains, locus YOR080W, strain dia2, hits give low values 1.02 | S. cerevisiae deletion strains, locus YOR083W, strain WHI5, hits give low values 1.01 | S. cerevisiae deletion strains, locus YOR106W, strain vam3, hits give low values 1.01 | S. cerevisiae deletion strains, locus YOR136W, strain idh2, hits give low values 1.01 | S. cerevisiae deletion strains, locus YOR144C, strain elg1, hits give low values 1.02 | S. cerevisiae deletion strains, locus YOR184W, strain ser1, hits give low values 1.04 | S. cerevisiae deletion strains, locus YOR231W, strain MKK1, hits give low values 1.04 | S. cerevisiae deletion strains, locus YOR265W, strain rbl2, hits give low values 1.03 | S. cerevisiae deletion strains, locus YOR270C, strain vph1, hits give low values 1.05 | S. cerevisiae deletion strains, locus YOR290C, strain snf2, hits give low values 1.03 | S. cerevisiae deletion strains, locus YOR316C, strain cot1, hits give low values 1.03 | S. cerevisiae deletion strains, locus YPL051W, strain arl3, hits give low values 1.01 | S. cerevisiae deletion strains, locus YPL055C, strain LGE1, hits give low values 1 | S. cerevisiae deletion strains, locus YPL078C, strain atp4, hits give low values 1.01 | S. cerevisiae deletion strains, locus YPL106C, strain sse1, hits give low values 1 | S. cerevisiae deletion strains, locus YPL240C, strain hsp82, hits give low values 1.02 | S. cerevisiae deletion strains, locus YPL241C, strain CIN2, hits give low values 1.02 | S. cerevisiae deletion strains, locus YPL256C, strain CLN2, hits give low values 1.05 | S. cerevisiae deletion strains, locus YPR119W, strain clb2, hits give low values 1.02 | S. cerevisiae deletion strains, locus YPR141C, strain kar3, hits give low values 1.02 | S. cerevisiae deletion strains, locus YPR163C, strain tif3, hits give low values 1.02 | S. cerevisiae deletion strains, locus YPR167C, strain met16, hits give low values 1.02 | S. cerevisiae deletion strains, strain wtn01, hits give low values 1.02 | S. cerevisiae strains, strain wild type, hits give low values 1.02
